# Screens: PubChem, National Center for Advancing Translational Sciences (NCATS)
# USP1-UAF1 inh: blocks the human USP1/UAF1 deubiquitinase complex. O94782. recombinant USP1/UAF1, Ub-Rhodamine cleavage fluorescence. Potency, µM (series often up to 57.1 µM), most hits filed as inhibitors. 390,000 compounds, 0.23% hits. AID 743255; active means well fitted inhibition curve with a large enough effect; inconclusive means small, poorly fitted or top-dose-only effect; inactive means no such curve, though single readings can be large or run the other way; further: nearly all actives have a fitted effect of over 60% in size
# Target sequence (O94782 whole entry, looked up): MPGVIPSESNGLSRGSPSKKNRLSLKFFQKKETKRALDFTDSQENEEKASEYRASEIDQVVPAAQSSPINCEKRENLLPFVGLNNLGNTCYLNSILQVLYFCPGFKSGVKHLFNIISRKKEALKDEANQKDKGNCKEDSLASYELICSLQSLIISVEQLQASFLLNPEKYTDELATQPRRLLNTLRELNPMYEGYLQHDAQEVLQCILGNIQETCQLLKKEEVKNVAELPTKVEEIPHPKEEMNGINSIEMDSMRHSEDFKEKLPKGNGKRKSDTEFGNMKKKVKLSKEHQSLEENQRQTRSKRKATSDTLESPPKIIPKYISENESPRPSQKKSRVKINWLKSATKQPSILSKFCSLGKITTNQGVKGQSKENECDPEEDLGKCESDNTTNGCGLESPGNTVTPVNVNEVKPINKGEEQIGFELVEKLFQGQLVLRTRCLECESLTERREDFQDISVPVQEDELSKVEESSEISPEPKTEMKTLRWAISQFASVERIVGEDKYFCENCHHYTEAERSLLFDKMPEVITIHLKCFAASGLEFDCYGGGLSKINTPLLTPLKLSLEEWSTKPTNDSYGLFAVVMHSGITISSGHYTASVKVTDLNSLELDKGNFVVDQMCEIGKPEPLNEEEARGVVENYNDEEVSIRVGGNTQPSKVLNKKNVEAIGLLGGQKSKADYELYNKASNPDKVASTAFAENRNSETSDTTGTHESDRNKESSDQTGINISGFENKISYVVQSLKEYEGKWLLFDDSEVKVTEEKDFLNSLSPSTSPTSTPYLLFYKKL
#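 In this screen, compounds sit with the deubiquitinase complex (1nM) for 15 min at room temperature before Ub-Rho is added at 150nM final. Fluorescence rise is then followed for 6 reads every 60 seconds.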
# TRPML1 blocker: blocks the human TRPML1 channel; TRPML1-inducible cells, Ca2+ dye fluorescence, FDSS; hits give low values; inhibition of EC80 agonist-evoked calcium signal; activity change, negative = inhibition, % (concentration not given with the values); 390,000 compounds, 0.02% hits; in the data active means activity change below about -50%; inconclusive means between about -30% and that limit;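 further: stimulus is agonist 54-4 at its EC80 concentration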
#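 Tet-induced TRPML1-DL cells loaded with Ca8 no-wash calcium dye were read kinetically on FDSS. Compound addition was followed by EC80 agonist 54-4 (4 uM final); inhibition was read over 110 s.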
# TRPV1 agonist: activates the human vanilloid receptor TRPV1; Q8NER1; TRPV1-expressing cells, Fluo-8 calcium influx, agonist mode; activation, % at 8.33 µM; 320,000 compounds, 0.19% hits; AID 540275; in the data active means activation above about 80%; inconclusive means between about 30% and that limit
#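 TRPV1-expressing cells were cultured overnight at 35.5C and loaded with Fluo-8 calcium dye for 40 to 90 min at room temperature. After a 10 s baseline, compound was added and calcium influx was read kinetically for 3 min (ex 480/em 520 nm).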
# TRPV1 potentiator: enhances activation of the human vanilloid receptor TRPV1. Q8NER1. TRPV1-expressing cells, Fluo-8 calcium influx, capsaicin EC20 potentiation. AID 540277. potentiation, % at 8.33 µM. 320,000 compounds, 0.02% hits; in the data active means potentiation above about 80%; inconclusive means between about 30% and that limit
#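 Cells expressing TRPV1 were dye-loaded with Fluo-8 and read kinetically: 10 s baseline, 3 min after compound (agonist portion), then 2 min after EC20 capsaicin (allosteric enhancer portion). Calcium-bound dye fluorescence at 480/520 nm.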
# TRPML1 agonist: agonists of human TRPML1 channel; TRPML1-expressing cells, Ca2+ dye fluorescence, FDSS; activation, % (no concentration beside the values); 410,000 compounds, 0.12% hits; Q9GZU1; in the data active means activation above about 50%; inconclusive means mostly about 30% to 49%
#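 Agonist activity was taken from a 110 s kinetic Ca2+ dye read on the FDSS after pinning compounds onto TRPML1-DL cells. The cells were seeded at 1,500/well with Tet inducer, incubated about 16 h, then dye-loaded at room temperature.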
# A number is an active result; – = inactive; ? = inconclusive; · = not tested or not shown. In the library only some 0.4% were active in any assay of this set; here they are far more common.
SMILES,USP1-UAF1 inh,TRPML1 blocker,TRPV1 agonist,TRPV1 potentiator,TRPML1 agonist
COc1ccc(Br)cc1CNc1ccccc1,–,·,–,–,·
Cc1cccc(NC(=O)CN2C(=O)S/C(=C\c3ccc(O)c([N+](=O)[O-])c3)C2=O)c1,–,–,–,84.0,–
COc1ccc(S(=O)(=O)N2CCOC2CNC(=O)C(=O)NCc2ccco2)cc1 (stereo not given),–,–,–,–,–
CCN(CC)c1ccc(/C=C(\C#N)C(=O)c2ccc(Br)cc2)cc1,25.1µM,–,?,–,79.2
O=C(Nc1ccc(Br)cn1)c1ccc(Br)s1,–,–,?,–,–
CC(=O)Oc1ccc(C(=O)[C@H]2[C@H]3C(=O)N(c4ccc(C)cc4C)C(=O)[C@H]3[C@@H]3C=CC=NN32)cc1,–,–,–,–,–
Cc1cc(S(=O)(=O)N2CCC(NC(=O)C34CC5CC(CC(C5)C3)C4)CC2)ccc1-n1cnnn1,–,–,80.7,–,–
Cc1cc(C)cc(NC(=O)c2sc3nc(-c4cc5ccccc5oc4=O)[nH]c(=O)c3c2C)c1,–,-50.1,·,·,–
Oc1ccccc1/C=N/Nc1cc(N2CCCC2)nc(N2CCCC2)n1,25µM,–,?,–,–
Oc1ccc(/C=N/Nc2cc(N3CCOCC3)nc(N3CCOCC3)n2)cc1O,–,–,?,–,–
CCCCCCCCCC[n+]1ccc(/C=C/c2ccc(N(C)C)cc2)c2ccccc21,·,·,·,·,57
Cc1ccc(NC2=CC(=O)C(=O)c3ccccc32)c(C)c1,32µM,–,–,–,–
Cc1ccc(NC(=O)/C(=C\C=C\c2ccccc2)NC(=O)c2ccccc2)cc1,–,–,–,–,–
CCN1C(=O)S/C(=C/c2c(OCc3ccc(C(=O)O)cc3)ccc3ccccc23)C1=O,–,–,–,–,–
Cn1c(=O)c2[nH]c(N3CCN(c4ccccn4)CC3)nc2n(C)c1=O,·,·,–,–,·
Cc1cc(-c2ccc(C)c(S(=O)(=O)N3CCN(c4ccc(F)cc4)CC3)c2)on1,–,–,–,–,–
Cn1c(=O)c2cc(NC(=O)Cc3ccccc3F)ccc2n1-c1ccc(C(C)(C)C)cc1,·,·,·,·,63
CCCOc1ccc(/C=C/C(=O)N2CCN(c3ccccn3)CC2)cc1,–,–,–,–,–
O=c1[nH]c(C2CCN(S(=O)(=O)c3ccccc3C(F)(F)F)CC2)nc2c1nnn2Cc1cccc(F)c1,–,–,–,–,–
O=C(N/N=C/c1ccccn1)c1ccc(N/N=C/c2ccccn2)cc1,–,–,–,–,–
CSCCNC(=O)c1ccc(C(C)(C)C)cc1,–,–,?,–,–
COc1ccc(C(=O)Nc2ccc(NC(=O)c3cccs3)cc2)cc1OC,25.1µM,–,·,·,–
COC(=O)N/N=C/c1ccc(-c2cccc(Cl)c2)o1,–,–,–,–,–
COc1cccc2c1C(=O)/C(=C\c1ccc(N(C)C)cc1)C2,·,·,·,·,62.1
CCN1CCN(C2=CC3=CC(=C(C#N)C#N)CCC3CC2)CC1 (stereo not given),28µM,–,99,–,96
SMILES,USP1-UAF1 inh,TRPML1 blocker,TRPV1 agonist,TRPV1 potentiator,TRPML1 agonist
Cn1c(=O)c2[nH]c(N3CCCCC3)nc2n(C)c1=O,–,–,–,–,60.1
CC(=O)Oc1oc(-c2ccccc2)nc1C=Nc1ccc(N(C)C)cc1,25µM,–,–,–,–
CCc1ccc(NC(=O)Nc2ccc3c(c2)N(C)C(=O)CS3)cc1,–,–,88,–,–
O=C(N/N=C/c1ccc(OCc2ccccc2)cc1)c1ccncc1,–,–,–,–,–
Cc1c(C)c2cc(Cl)c(O)c(CN3CCCCC3)c2oc1=O,–,–,–,–,–
CCc1nnc(NS(=O)(=O)c2ccc(NC(=S)NC(=O)/C=C/c3ccc(C(C)C)cc3)cc2)s1,25µM,–,–,–,–
CCN(CC)S(=O)(=O)c1ccc(/C=C/C(=O)Nc2cccc(F)c2)cc1,–,–,97,–,–
O=C(NCCCc1ccccc1)c1ccc(F)cc1,–,–,88,–,–
Cc1ccc(S(=O)(=O)N2CCc3ccccc3C2CN2C(=O)c3ccccc3C2=O)cc1 (stereo not given),–,–,–,–,87
CCN(CC)CCCN1C=C2C(=O)C(C)(OC(=O)CCC(=O)OC)C(=O)C(Br)=C2C=C1c1ccc(OC)cc1 (stereo not given),?,–,·,·,–
CCOC(=O)[C@H]1[C@H]2COc3ccc(Cl)cc3[C@@H]2N2C(=O)c3cc(F)ccc3NC(=O)[C@@]12C,–,–,?,–,–
CC(=O)c1ccc(NC(=O)CSc2nc3c(=O)n(C)c(=O)n(C)c3n2C)cc1,–,–,·,·,–
Oc1cccc(/C=N/Nc2cc(N3CCOCC3)nc(N3CCOCC3)n2)c1,–,–,93,–,–
O=C(Cn1nc(Cc2ccncc2)c2ccccc2c1=O)N1CCc2ccccc2C1,28µM,–,–,–,–
Clc1ccc2nc3c4ccccc4cnn3c2c1,–,–,–,–,–
O=S(=O)(c1ccc2nc(Nc3cccc(F)c3)ccc2c1)N1CCCC1,–,–,·,·,–
CCOC(=O)[C@H]1[C@H]2COc3ccc(C)cc3[C@@H]2N2C(=O)c3ccc(F)cc3NC(=O)[C@@]12C,–,–,85.0,–,–
CC1CCN(CCCCOc2ccc(Cl)cc2)CC1,–,–,–,?,–
Cc1ccc(/C=C/C(=O)N2CCc3ccccc3C2)cc1,–,–,80.4,–,–
COc1ccc(-n2cnc3cc(NCc4ccccn4)ccc32)cc1,–,–,–,–,–
CNc1ccc(Br)cc(C(=O)/C=C/c2cccc(Cl)c2Cl)c1=O,?,–,–,–,–
CCCC[n+]1c(/C=C/c2ccc(N(C)C)cc2)sc2ccccc21,·,·,·,·,–
Cc1nc(C)n(C(C)CNS(=O)(=O)c2ccc(Cl)cc2)n1 (stereo not given),–,–,–,–,–
COc1ccc(CNCc2c(C(=O)O)c(C)n(Cc3ccccc3C)c2C)c(OC)c1,–,–,·,·,–
